# Shown are actives, neighbours in structure and some others; about 2.1% of the full set was active somewhere.
# VHR inh abs: VHR1 phosphatase inhibitors, primary screen, biochemical, absorbance, uHTS. Dual specificity protein phosphatase 3 (Homo sapiens), P51452. recombinant VHR phosphatase, pNPP absorbance. inhibition, % at 13.3 µM. hit rate 0.52% among 290,000. AID 1654, 2009; in the data active means inhibition above about 50%
# Target sequence (P51452 whole entry, looked up): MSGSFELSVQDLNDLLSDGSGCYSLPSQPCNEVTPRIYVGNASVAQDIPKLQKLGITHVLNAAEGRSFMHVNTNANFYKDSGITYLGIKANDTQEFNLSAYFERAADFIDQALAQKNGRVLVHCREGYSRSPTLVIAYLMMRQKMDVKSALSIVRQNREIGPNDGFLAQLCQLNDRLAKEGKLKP
# MazF activator: activators of E. coli MazEF toxin-antitoxin RNase, primary screen, biochemical, fluorescence, uHTS; FAM/BHQ RNA-DNA oligo cleavage fluorescence, 5 h; activation, % at 20 µM; hit rate 0.32% among 350,000; Endoribonuclease toxin MazF (Escherichia coli (strain K12)), P0AE70; in the data active means activation above about 50%
# Target sequence (P0AE70 whole entry, looked up): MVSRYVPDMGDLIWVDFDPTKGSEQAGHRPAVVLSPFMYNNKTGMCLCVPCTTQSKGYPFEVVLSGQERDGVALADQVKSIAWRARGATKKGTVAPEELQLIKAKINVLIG
# BJeLR lethal: MLPCN primary cell-based screen for lethality selective to Ras in HRASV12 cells | BJeLR (HRASV12) viability, CellTiter-Glo ATP luminescence, 48 h | inhibition, % (no concentration beside the values) | hit rate 0.17% among 300,000; in the data active means inhibition above about 50%
# PfHsp40 yeast: rescue of yeast from PfHsp40 toxicity, primary screen, S. cerevisiae, ATP luminescence | S. cerevisiae expressing PfHsp40, growth rescue | AID 504582, 2011 | growth rescue, % at 12.5 µM | hit rate 0.68% among 340,000; in the data active means growth rescue above about 28%, passing the limit was not always enough;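 further: yeast W303a lacking pdr1 and pdr3 grown in galactose medium; growth measured after three days at 30 °C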
# PrP UTR inh: inhibition of PrP 5' UTR reporter expression; hit rate 0.35% among 340,000; cell-based PrP 5' UTR mRNA reporter, plate reader; inhibition, % (test concentration not listed); in the data active means inhibition above about 52%; further: 0 = median of the neutral control wells
# PrPC surface inh: inhibitors of human cell surface prion protein PrPC, primary screen, cell-based, TR-FRET; hit rate 0.43% among 370,000; AID 720596, 2013; inhibition, % at 13.8 µM; TR-FRET read-out; Major prion protein (Homo sapiens), P04156; in the data active means inhibition above about 24%; further: 0% = median of the test wells and 100% = reference compound wells
# Starred values were filed as active, the others as inactive; nt = not tested or not shown; + = active, no number.
SMILES,VHR inh abs,MazF activator,BJeLR lethal,PfHsp40 yeast,PrP UTR inh,PrPC surface inh
O=C(/C=C/c1cccc([N+](=O)[O-])c1)NC1CC2CCC1C2 (stereo not drawn),-1.2,11.0,3.8,50.7*,-19.0,-17.6
O=C(N/C(=C/c1cccc(Br)c1)C(=O)N1CCOCC1)c1ccco1,nt,3.7,nt,nt,nt,-5.5
Cc1nnsc1-c1nc2ccccc2n1C(CCc1ccccc1)c1nc2ccccc2[nH]1 (stereo not drawn),nt,nt,nt,nt,nt,-0.9
C[C@H](CO)N1C[C@H](C)[C@@H](CN(C)S(=O)(=O)c2ccc3c(c2)OCCCO3)OCc2cn(nn2)CCCC1=O,nt,-7.5,nt,nt,nt,4.8
Cc1[nH]n(-c2cccc3ccccc23)c(=O)c1/C=N/NC(=O)c1cccc([N+](=O)[O-])c1,4.2,-3.4,6.4,83.0*,-43.8,11.1
COc1cc(/C=C2\SC(c3ccc(C)cc3)=NC2=O)ccc1O,13.5,10.2,-4.0,0.0,-21.6,3.8
CCN(CC(=O)Nc1ccc(NC(C)=O)cc1)C(=O)C(c1ccccc1)c1ccccc1,50.8*,1.5,4.8,0.5,-29.0,-1.9
CC(C)[C@H](NC(=O)N1CCn2c1nc1ccccc12)C(=O)NCC1CCCO1 (stereo partly drawn),0.4,0.6,-8.6,0.8,-10.3,-0.2
CC(=O)N1CCN=C1SCc1ccc(Br)cc1,53.3*,9.4,7.9,0.4,-7.4,6.0
CC(C)NC(=O)c1ccccc1NC(=O)C(C)Oc1ccccc1 (stereo not drawn),10.6,6.2,2.3,72.5*,4.5,7.4
Cc1cc(NC(=O)CCC(=O)N(Cc2cccnc2)C(C(=O)NC(C)(C)C)c2ccccc2Cl)no1 (stereo not drawn),16.6,3.6,7.0,-0.9,-17.3,-4.7
Cc1ccc(C(=O)Nc2nnc(CC(=O)N/N=C/c3ccc(O)c(O)c3)s2)cc1,54.2*,-6.4,-6.2,-1.3,-23.1,-1.2
Clc1ccc(CCC(Cn2ccnc2)Sc2c(Cl)cccc2Cl)cc1 (stereo not drawn),nt,-3.3,nt,119.9*,-8.9,4.5
CCOc1ccc(C(C)=O)cc1CSC(=N)N,19.8,-5.8,6.7,-0.5,-16.9,2.6
C#CCNC(=O)C[C@@H]1C[C@@]2(C(=O)OC)CCCCC=C2N(Cc2ccc(Cl)cc2Cl)C1=O,nt,nt,nt,nt,nt,-0.7
O=c1[nH]c(=S)[nH]c2c1C(c1ccc(F)cc1)OC(CCC(F)(F)F)C2 (stereo not drawn),nt,nt,nt,nt,nt,-4.7
Clc1ccc(NN(Cc2ccncc2)c2ccc(Cl)cc2)cc1,nt,-8.6,nt,nt,nt,9.9
Cc1cccc(CN2CCC(n3nccc3NC(=O)CCCc3ccccc3)CC2)n1,14.9,4.7,-8.1,0.0,-4.3,-0.6
O=C(/C=C/c1ccccc1)NC(=O)c1ccccc1O,16.6,8.9,3.3,0.1,-15.0,-3.3
C/C=C(\C)C(=O)Nc1cccc(C2=NOC3(C2)C[C@@H](C(N)=O)N(C(=O)c2ccccc2C(=O)c2ccccc2)C3)c1 (stereo partly drawn),11.1,2.5,-13.6,51.2*,-19.5,0.2
CCc1cc2ccc(C)c(C)c2nc1SCC(=O)NNC(=O)c1ccco1,11.8,-1.6,0.5,1.3,-21.3,19.2
C[n+]1cn(Cc2ccc(C#N)cc2)c2ccccc21,52.6*,3.6,-3.5,3.2,-19.4,5.1
Cc1cccn2c(=O)c(/C=C3\SC(=S)NC3=O)c(NCCCN3CCOCC3)nc12,2.6,-128.9,2.1,-0.5,-8.6,-9.3
CCC(C(=O)NCCCN1CCN(CC)CC1)n1nc(C)n2c(cc3occc32)c1=O (stereo not drawn),-8.2,4.1,14.4,-1.1,-8.8,2.6
CCOC(=O)[C@H]1[C@H]2COc3ccc(Br)cc3[C@@H]2N2C(=O)CN(Cc3ccc(C)cc3)C(=O)[C@@]12C,nt,-0.9,nt,0.4,-13.3,9.7
O=C(CSc1ccc(-c2ccccn2)nn1)c1ccc([N+](=O)[O-])cc1,-12.0,5.8,13.6,94.6*,-19.9,-23.1
CN(C)/C=c1\sc2c(C#N)cc(C(=O)c3ccc(Br)cc3)n2c1=O,28.0,+,6.2,-0.9,-11.6,-9.3
O=C(Nc1nccs1)c1ccc(NC(=O)C2CC=CCC2C(=O)O)cc1 (stereo not drawn),53.0*,0.9,-6.4,0.2,1.0,6.8
COc1c(OC(C)=O)c(=O)n2c3ccccc3c3ccnc1c32,nt,-6.6,4.2,27.1*,-2.9,-5.0
